# Test results from PubChem BioAssay (NCI).
# This is part of a sample that, as a whole, favours compounds with a hit. Of some 83,000 tested, about 20% had one in any assay.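 Percent growth is the endpoint: 0 to 100 indicates growth inhibition (40 means 60% inhibition), 0 means no net growth, and negative values indicate cell death.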 A number with no mark means an inactive call. Activity calls are given as the source filed them. The calls were made as follows: active = growth percent below 10; inactive = the rest.
# Legend:
# Test in all cases: NCI-60 one-dose screen, 48 h (100 = growth as untreated, 0 = no growth, -100 = all killed)
# BT-549 breast = settings: 10 µM unless noted
# MDA-MB-435 melanoma = settings: 10 µM unless noted
# SW-620 colon = settings: 10 µM unless noted
# MCF7 breast = settings: 10 µM
# HCT-116 colon = settings: 10 µM unless noted
# HCC-2998 colon = settings: 10 µM unless noted
# KM12 colon = settings: 10 µM unless noted
Structure (SMILES),growth (BT-549 breast),growth (MDA-MB-435 melanoma),growth (SW-620 colon),growth (MCF7 breast),growth (HCT-116 colon),growth (HCC-2998 colon),growth (KM12 colon)
C1=CC2(C=C1)OC21CCC2(C=CC3(C2)OC3C2CCCCC2)CC1 (stereo unspecified),107%,97.4%,109%,106%,101%,105%,105%
COc1ccc(C2c3ccc4ccccc4c3Oc3ncn(CCCn4ccnc4)c(=N)c32)cc1OC (stereo unspecified),69.9%,64.5%,64.4%,51.8%,28.8%,73.3%,84.2%
O=C(NCCCN1CCC(N2CCCCC2)CC1)C1=Cc2cc(Br)ccc2OC1,90%,51.3%,56.2%,25.5%,37%,20.4%,12.4%
COC(=O)c1c2c(c(C)[n+]([O-])c1C)C(=O)C=C(NCc1ccccc1)C2=O,-67.5% (active),-89.6% (active),-27.9% (active),-62.1% (active),-12.6% (active),-34.5% (active),-10.5% (active)
CCCCc1c(CCC)c(=N)c2ccccc2n1C,88.1%,64.9%,59%,50.2%,64.1%,107%,77.2%
CN=c1ccc2nc3ccc(N)cc3sc-2c1,52.4%,-62.6% (active),10.8%,-12.7% (active),6.01% (active),49.8%,27.9%
COc1ccc(-c2cn[nH]c2-c2cc(OC)c(OC)c(OC)c2)cc1OCc1ccccc1,60%,-61.8% (active),26.6%,17.2%,17.6%,34.8%,14.7%
Cc1ccc2cc3c(N)c4c(C)ccc(C)c4nc3nc2c1,53.9%,-70.3% (active),11.1%,37.9%,24.5%,62%,69.6%
CC(=O)Nc1nc2c(s1)CCc1c-2cn(S(=O)(=O)c2ccccc2)c1-c1ccccc1,97.7%,59.7%,79.5%,54.2%,57.9%,80.4%,54.9%
COc1ccc(Cn2c(Br)c3c(c2-c2cc(OC)c(OC)c(OC)c2)CCc2sc(NC(=O)c4ccc(OC)cc4)nc2-3)cc1,96.1%,99.5%,96.2%,91.5%,90.8%,108%,94.2%
O=C(Nc1ccc(N2CCNCC2)cc1)c1[nH]ncc1Nc1ncnc2sc3c(c12)CCC3,0.151% (active),-94.4% (active),-83.1% (active),-59% (active),-85.4% (active),-91.4% (active),-82.4% (active)
Cc1cc(Nc2ccc(OCc3ccccc3)cc2)nc2cc(O)ccc12,69.7%,65.6%,11%,39.3%,30.6%,-34% (active),45.6%
COc1ccc(C(=O)C2CC2c2ccc(Cl)cc2)cc1 (stereo unspecified),57.3%,95.6%,102%,103%,77.1%,98.8%,68.7%
CCCC(c1nnnn1C1CCCCC1)N1CCN(C(=O)c2ccco2)CC1 (stereo unspecified),58.9%,-21.7% (active),22.4%,45.4%,31.7%,76.4%,47.5%
COc1ccc(-c2cc(=O)c3c(OC)c4ccoc4c(/C=C/C=O)c3o2)cc1,-22.9% (active),21.5%,19.6%,17.3%,-73% (active),92.3%,80%
COc1cc([C@@H]2NC(=O)NC(C)=C2C(=O)Nc2nc(-c3ccc(Cl)cc3)cs2)ccc1O,98.8%,104%,103%,103%,99.3%,104%,102%
CS(=O)(=O)Nc1ccc(C(=O)NC(C(=O)NO)c2ccc(-c3cccc(F)c3)cc2)cc1 (stereo unspecified),94.1%,54.5%,51.2%,66.7%,39.1%,62.6%,58.2%

Structure (SMILES),growth (BT-549 breast),growth (MDA-MB-435 melanoma),growth (SW-620 colon),growth (MCF7 breast),growth (HCT-116 colon),growth (HCC-2998 colon),growth (KM12 colon)
Cc1ccc(C)c(-c2csc(Nc3ccc(C)c(C)c3)n2)c1,64.6%,-58.3% (active),-33% (active),-30.3% (active),3.25% (active),27.6%,59.5%
NCCOc1ncccc1/C=C1\c2ccccc2-c2ccc(F)cc21,82.4%,60.7%,14.7%,14.9%,15%,18.3%,8.88% (active)
COc1cc(/C=C/C(=O)c2ccc(Nc3nc(NCCO)nc(N4CCOCC4)n3)cc2)cc(OC)c1OC,33.5%,10.1%,7.8% (active),3.22% (active),9.47% (active),20%,7.4% (active)
Brc1ccc(Nc2nc3ccccc3nc2Nc2ccc(Br)cc2)cc1,-12.6% (active),-60.2% (active),-69.9% (active),1.16% (active),-86.3% (active),-56.5% (active),-55.3% (active)
Nc1no[n+]([O-])c1-c1nnc2c(n1)-c1ccccc1C2=O,80.8%,18.8%,29.9%,-48.9% (active),1.78% (active),68.1%,73.1%
NC(=O)CSc1nc(-c2ccc(F)cc2)cc(-c2ccco2)n1,99.5%,104%,116%,83.2%,98%,109%,106%
CCCCN1CCN(c2ccc3nc(-c4ccc5nc(-c6ccc(C(F)(F)F)cc6)[nH]c5c4)[nH]c3c2)CC1,-53.2% (active),-85.3% (active),-76.9% (active),-74.3% (active),-70.7% (active),-84% (active),-88.3% (active)
O=C(Nc1ccsc1C(=O)NC1CCCCC1)c1ccc(F)cc1,113%,110%,92.5%,90.6%,76%,97%,107%
COc1cccc2cc(N(C)c3nc(C)nc4ccsc34)ccc12,13.3%,-16.1% (active),22.3%,16.9%,-0.926% (active),7.08% (active),-1.06% (active)
O=C(Nc1ccc(Cl)cc1)c1cc2ccccc2cc1OP(=O)(O)O,11.7%,15.8%,42.3%,54%,10.8%,47.9%,56.2%
COC(=O)/C(=C\c1c(-c2ccccc2)[nH]c2ccccc12)S(C)(=O)=O,45.7%,4.05% (active),20.4%,15.6%,17.4%,44.7%,4.53% (active)
COc1cc2nc(-c3cccc4cccnc34)nc(NC3CCN(Cc4ccccc4)CC3)c2cc1OC,-65% (active),-93.3% (active),-74.8% (active),-77.2% (active),-63.7% (active),-91% (active),-76% (active)
CCOc1ccccc1CN1CCc2nc3cc(C(C)(C)C)[nH]n3c(=O)c2C1,106%,104%,105%,98%,102%,98.7%,98.2%
COc1cc2cc3c(=O)n4c(cc5cc(OC)ncc54)c(=O)n3c2cn1,106%,110%,105%,95.4%,100%,106%,105%
COc1ccc2sc3c(NCCCN)nc4ccccc4c3c(=O)c2c1,82.1%,-79% (active),-75% (active),-74.2% (active),-84.1% (active),-67.1% (active),-54.6% (active)
COc1ccc(C)c2sc(N(Cc3cccnc3)C(=O)c3ccc(C#N)cc3)nc12,21.7%,10.1%,10.8%,3.83% (active),13.2%,10.9%,18.2%
